Most compounds without a hit are left out; they make up all but 19% or so of the library.
HT1080 IDH1KD tx: qHTS for induction of synthetic lethality in tumor cells producing 2HG: qHTS for the HT-1080-IDH1KD cell line. HT-1080 IDH1 knockdown viability, ATP luminescence, 48 h. Potency, µM (series often up to 46.1 µM), inactives show top-dose activity, negative = toxicity, usual class: cytotoxic. 360,000 compounds, 2% hits. AID 686971, 2013;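 further: 0% = DMSO wells and -100% = cell-free medium wells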
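Using the IDH1-knockdown HT-1080 line run in the same batch and compound series as the NT line, viability after 48 h at 37 °C was determined by CellTiter-Glo luminescence and expressed as % activity.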
KB-3-1 cytotox: qHTS assay for MDR1-selective chemotherapeutics: Primary screen using the parental adenocarcinoma cell KB-3-1. AID 1347075, 2019. 400,000 compounds, 1.4% hits. KB-3-1 viability, CellTiter-Glo ATP luminescence, 72 h. Potency, µM (doses to about 46.1 µM), hits mostly cytotoxic; further: nearly all actives have a fitted effect of over 60% in size
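Here the drug-naive KB-3-1 line serves as comparator for MDR sub-line selectivity; cells received compound titrations, 72 h at 37 °C, then CellTiter-Glo readout.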
DT40 TDP1 no CPT: qHTS for Inhibitors of human tyrosyl-DNA phosphodiesterase 1 (TDP1): qHTS in cells in absence of CPT | DT40 Tdp1-/- hTDP1 cells, no CPT, ATP luminescence, 48 h | AID 686978, 2013 | Potency, µM (doses to about 46.2 µM), without a hit: at the top dose activity change, negative = growth inhibition, usual class: inhibitors | 420,000 compounds, 15% hits; further: nearly all actives have a fitted effect of over 55% in size
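DT40 Tdp1-/-;hTDP1 cells, no CPT (DMSO vehicle only), 400 cells/well; compounds pin-transferred; ≥48 hr, 37 °C; CellTiter-Glo 30 min RT dark, luminescence read.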
KB-V1 MDR tox: qHTS assay for MDR1-selective chemotherapeutics: Primary screen using the drug-selected MDR subline cells KB-V1 | KB-V1 MDR cells viability, CellTiter-Glo, 72 h | Potency, µM (doses to about 46.1 µM), hits mostly cytotoxic | 400,000 compounds, 3.4% hits | AID 1347076, 2019; further: nearly all actives have a fitted effect of over 60% in size
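In this primary screen, KB-V1 cells overexpressing P-gp are incubated with library compounds (lowest to highest concentration) for 72 h at 37 degrees C before a luminescent ATP viability read.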
TDP1 cell CPT: qHTS for Inhibitors of human tyrosyl-DNA phosphodiesterase 1 (TDP1): qHTS in cells in presence of CPT; Potency, µM (titrated, usually from 46.2 µM), inactives show top-dose activity change, negative = growth inhibition, usual class: inhibitors; 420,000 compounds, 12% hits; chicken DT40 Tdp1-/-;hTDP1 cells + 20 nM CPT, ATP luminescence, 48 h; further: nearly all actives have a fitted effect of over 55% in size
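Chicken DT40 Tdp1-/- cells complemented with human TDP1, 400 cells/well, exposed to compounds plus 20 nM camptothecin for at least 48 h at 37 C; viability read as ATP content by CellTiter-Glo luminescence.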
HT1080-NT tox: qHTS for induction of synthetic lethality in tumor cells producing 2HG: qHTS for the HT-1080-NT fibrosarcoma cell line | HT-1080-NT fibrosarcoma viability, CellTiter-Glo ATP luminescence, 48 h | Potency, µM (highest dose often 46.1 µM), for inactives: at the highest dose activity, negative = less viability, actives largely listed as cytotoxic | 360,000 compounds, 1.6% hits;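 further: NT is the 2HG producing partner of a matched IDH1 knockdown line; 0% = DMSO-treated cells and -100% = media-only wells without cells; nearly all actives have a fitted effect of over 55% in size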
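Toxicity toward the 2HG-producing NT line was scored as %Activity, normalised to DMSO and no-cell wells, from CellTiter-Glo luminescence after 48 hours' treatment.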
The depositor's hits bear a star; i = inactive; ? = inconclusive; nt = no result given. The call rests on the fitted dose curve; in most records, active means well fitted curve in the direction sought with a large enough effect; inconclusive means small, poorly fitted or top-dose-only effect, or another doubt; inactive means no such curve, though single readings can be large; an effect the other way counts as inactive or inconclusive. Unless noted, on the % scale 0 is the no-effect control and ±100 the full control effect; potency means the concentration at half of the fitted maximal effect.

SMILES	HT1080 IDH1KD tx	KB-3-1 cytotox	DT40 TDP1 no CPT	KB-V1 MDR tox	TDP1 cell CPT	HT1080-NT tox
COc1ccc(NC(=O)CSc2nc(C)cs2)c([N+](=O)[O-])c1	3%	i	-23%	23µM*	-29%	-2%
CC(C)C(C(=O)NCc1ccccc1)N1CCN(c2ccccc2F)CC1 (stereo not drawn)	14%	i	?	?	?	9%
COc1ccc(-c2cc(C(=O)OCC(=O)Nc3cc(C)on3)c3ccccc3n2)cc1OC	14%	i	-18%	i	-12%	10%
Nc1ccc2c(Cl)cc(Cl)cc2c1	-11%	i	-25%	i	-13%	-5%
Brc1cccc(CNc2nc3ccccc3n2CCN2CCCCC2)c1	-27%	i	?	i	?	?
Cc1ccc2c(CNCCc3ccco3)c(C(=O)O)n(Cc3ccc(F)cc3)c2c1	nt	?	26µM*	?	21µM*	nt
COc1ccc(Br)cc1C(=O)Nc1ccc(C(=O)NCC(C)C)cc1	-3%	i	?	i	-13%	-5%
Cc1cc(C)c(S(=O)(=O)NCCc2ccncc2)c(C)c1	1%	i	-4%	i	-2%	0%
Cc1ccc(-n2nc(CO)c(C(=O)NCCCc3ccccc3)n2)cc1	nt	nt	23µM*	nt	?	nt
Cc1nc2ccccc2c2oc(C(=O)N3CCCC(C)C3)cc12 (stereo not drawn)	0%	i	?	i	?	-1%
CCC(=O)c1ccc(N2CCN(C(=O)COc3ccccc3F)CC2)c(F)c1	-6%	i	13µM*	i	?	-10%
c1ccc2c(c1)Sc1cnccc1N2CC1CO1 (stereo not drawn)	-6%	i	10µM*	?	4.1µM*	0%
COC(=O)c1ccc(CSc2ccccc2NC(=S)Nc2cccc(C(F)(F)F)c2)o1	?	i	?	?	?	-15%
O=C(NCc1nnc(SCC(=O)N2CCN(c3ccccc3)CC2)o1)c1ccc(F)cc1	-9%	i	21µM*	i	?	-1%
COc1cc2c(cc1NS(=O)(=O)c1cccc(C#N)c1)n(C)c(=O)n2C	nt	?	?	i	21µM*	nt
CCN(CC)c1ccc(NC(=O)CN2C(=O)c3cccnc3Oc3ccccc32)c(C)c1	nt	i	16µM*	i	16µM*	nt
N#CCOC(=O)c1cc(S(=O)(=O)N2CCCCC2)ccc1N1CCOCC1	7%	?	16%	i	-23%	1%
COc1cc(OC)c(OC)cc1CNc1sc2c(c1C(=O)Nc1ccccc1OC)CCC2	nt	i	21µM*	i	21µM*	nt
CC(C)c1ccc(C2(C)NC(=O)N(CC(=O)NCC3COc4ccccc4O3)C2=O)cc1 (stereo not drawn)	4%	i	?	16µM*	?	-3%

Screening data (PubChem)
